# Assay results as given in PubChem BioAssay (Tox21).
# Unmarked numbers belong to inactive results. Results filed as inconclusive are left out. Entries that show only a call come without a potency. The source made the active and inactive calls. Unless noted, the call rests on the fitted dose curve; in most records, active means well fitted curve in the direction sought with a large enough effect in the repeat runs; inconclusive means weak or mixed curves; inactive means no such curve, though single readings can be large; an effect the other way counts as inactive or inconclusive.
# How the values were obtained:
# [1] = qHTS assay to identify small molecule agonists of the hypoxia (HIF-1) signaling pathway (AID 1224846; active means well fitted activation curve with a large enough effect in the signal ratio in the repeat runs, not every such curve was filed as active; the % refers to the signal ratio)
# How it was run: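 Measured by blue/green FRET after loading CCF4-AM: beta-lactamase expressed from a hypoxia response element in ME-180 cells. Test agents were delivered in DMSO and left 17 hrs; cells had been plated 5 hrs earlier in low-serum (0.5% dialyzed FBS) medium.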
# [2] = qHTS assay to identify small molecule agonists of H2AX - cell viability counter screen (AID 1224847; calls by dose curve; further: nearly all actives have a fitted effect of over 30% in size; further: potency means the concentration at half of the fitted maximal effect)
# How it was run: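 Quantitative HTS viability measurement: CHO-K1 wild-type cells in serum (10% FBS) medium, short 3 hr drug exposure at 37C with 0.76% DMSO, CellTiter-Glo luminescent detection.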
# [3] = qHTS RealTime-Glo MT Cell Viability Assay in HepG2 cells - 24 hour (AID 1224867); further: nearly all actives have a fitted effect of over 50% in size
# How it was run: (§1)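 HepG2 cells were seeded at 600 cells/well together with NanoLuc luciferase and a cell-permeant prosubstrate, preincubated 5 h at 37 C/5% CO2, then pin-dosed with compounds in DMSO. Nonlytic luminescence from viable cells was read at each time point.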
# [4] = qHTS RealTime-Glo MT Cell Viability Assay in HEK293 cells - 32 hour (AID 1224868); further: nearly all actives have a fitted effect of over 50% in size; further: potency means the concentration at half of the fitted maximal effect
# How it was run: (§2)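 HEK293 cells were seeded at 600 cells/well together with NanoLuc luciferase and cell-permeant prosubstrate, preincubated 5 h at 37 C/5% CO2, then given compound in DMSO by pintool. Luminescence from viable-cell prosubstrate reduction was read repeatedly over 40 h.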
# [5] = A CellTox Green Cytotoxicity Assay to monitor cytotoxicity in HEK293 cells - 0 hour (AID 1224869); further: nearly all actives have a fitted effect of over 50% in size
# How it was run: (§3)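 Each value comes from one timepoint of a single continuous run in which HEK293 cells with CellTox Green were exposed to compound for up to 40 h at 37 C, dye fluorescence rising with cell death.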
# [6] = qHTS RealTime-Glo MT Cell Viability Assay in HepG2 cells - 40 hour (AID 1224870); further: nearly all actives have a fitted effect of over 50% in size
# How it was run: (§4)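 Real-time viability: cells seeded at 600 per well together with NanoLuc and cell-permeant prosubstrate, compounds added after 5 h incubation. Luminescence tracked at 0, 8, 16, 24, 32 and 40 h of exposure.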
# [7] = A CellTox Green Cytotoxicity Assay to monitor cytotoxicity in HEK293 cells - 40 hour (AID 1224871); further: nearly all actives have a fitted effect of over 45% in size
# How it was run: as §3
# [8] = qHTS RealTime-Glo MT Cell Viability Assay in HEK293 cells - 16 hour (AID 1224872)
# How it was run: as §2
# [9] = A CellTox Green Cytotoxicity Assay to monitor cytotoxicity in HEK293 cells - 24 hour (AID 1224875); further: series mostly up to about 77 µM; nearly all actives have a fitted effect of over 45% in size
# How it was run: as §3
# [10] = A CellTox Green Cytotoxicity Assay to monitor cytotoxicity in HepG2 cells - 24 hour (AID 1224878); further: nearly all actives have a fitted effect of over 45% in size
# How it was run: (§5)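 Continuous culture of HepG2 cells with a membrane-impermeant DNA dye; rising fluorescence marks dead cells. Compound exposure lasted up to 40 h at 37 C, with reads every 8 h from 0 h.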
# [11] = A CellTox Green Cytotoxicity Assay to monitor cytotoxicity in HepG2 cells - 40 hour (AID 1224879); further: nearly all actives have a fitted effect of over 40% in size
# How it was run: as §5
# [12] = A CellTox Green Cytotoxicity Assay to monitor cytotoxicity in HEK293 cells - 32 hour (AID 1224881); further: nearly all actives have a fitted effect of over 40% in size
# How it was run: as §3
# [13] = A CellTox Green Cytotoxicity Assay to monitor cytotoxicity in HepG2 cells - 0 hour (AID 1224882); further: nearly all actives have a fitted effect of over 35% in size
# How it was run: as §5
# [14] = qHTS RealTime-Glo MT Cell Viability Assay in HepG2 cells - 8 hour (AID 1224873); further: nearly all actives have a fitted effect of over 55% in size
# How it was run: as §4
# [15] = A CellTox Green Cytotoxicity Assay to monitor cytotoxicity in HepG2 cells - 16 hour (AID 1224876); further: nearly all actives have a fitted effect of over 45% in size
# How it was run: as §5
# [16] = qHTS RealTime-Glo MT Cell Viability Assay in HepG2 cells - 32 hour (AID 1224877); further: nearly all actives have a fitted effect of over 55% in size
# How it was run: as §1
# [17] = qHTS RealTime-Glo MT Cell Viability Assay in HEK293 cells - 0 hour (AID 1224880)
# How it was run: (§6)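 qHTS format; HEK293 cells with NanoLuc/prosubstrate reagent, 37 C/5% CO2 for 5 h pre-dosing; compounds 23 nL in DMSO; luminescence at each time point reflects viable cells.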
# [18] = qHTS RealTime-Glo MT Cell Viability Assay in HEK293 cells - 40 hour (AID 1224874); conditions: RealTime-Glo luminescence; max response: stronger effect = lower value; further: nearly all actives have a fitted effect of over 50% in size; further: potency means the concentration at half of the fitted maximal effect
# How it was run: as §6
Structure (SMILES),outcome [1],Potency [2],Potency [3],Potency [4],Potency [5],Potency [6],Potency [7],Potency [8],Potency [9],Potency [10],Potency [11],Potency [12],Potency [13],Potency [14],Potency [15],Potency [16],Potency [17],max response [18],Potency [18]
Cc1cc(C)c(C=O)c(C)c1,inactive,inactive,inactive,inactive,inactive,inactive,inactive,inactive,inactive,inactive,inactive,inactive,inactive,,,,,,
Cc1cccc(C)n1,inactive,inactive,inactive,inactive,inactive,inactive,inactive,inactive,inactive,inactive,inactive,inactive,,inactive,inactive,inactive,inactive,,
O=C1OC(=O)c2ccc3c4c(ccc1c24)C(=O)OC3=O,inactive,inactive,inactive,inactive,inactive,inactive,inactive,inactive,inactive,inactive,inactive,,inactive,inactive,,inactive,inactive,0.327%,
CC1=C(/C=C/C(C)=C/C=C/C(C)=C\C=O)C(C)(C)CCC1,inactive,107 µM (active),inactive,46.4 µM (active),inactive,inactive,,,,inactive,,,inactive,,inactive,inactive,inactive,,46.4 µM (active)
OCCCS,inactive,inactive,inactive,inactive,inactive,inactive,inactive,inactive,inactive,inactive,inactive,inactive,inactive,inactive,inactive,inactive,inactive,7.88%,
CCOC(=O)CN,inactive,inactive,inactive,inactive,inactive,inactive,inactive,inactive,inactive,inactive,inactive,inactive,inactive,inactive,inactive,inactive,inactive,-0.943%,
OCCC(O)CO (stereo not drawn),inactive,inactive,inactive,inactive,inactive,,inactive,inactive,inactive,inactive,inactive,inactive,inactive,inactive,inactive,,inactive,15.6%,
C/C=C/c1ccc(OC)c(OC)c1,inactive,inactive,inactive,inactive,inactive,,inactive,inactive,inactive,inactive,inactive,inactive,,inactive,,inactive,inactive,,
CCCCCCCC(OC)OC,inactive,inactive,inactive,inactive,inactive,,inactive,inactive,inactive,inactive,inactive,,inactive,inactive,,,inactive,5.48%,
CC1(C)C(=O)N(CO)C(=O)N1CO,inactive,inactive,inactive,inactive,inactive,inactive,,inactive,,inactive,inactive,,,inactive,inactive,inactive,inactive,2.01%,
C[Si](C)O[Si](C)C,inactive,inactive,inactive,inactive,inactive,inactive,inactive,inactive,inactive,inactive,inactive,,inactive,inactive,inactive,inactive,inactive,-8.35%,
